Measured values: paper PMC7862700, “An all-to-all approach to the identification of sequence-specific readers for epigenetic DNA modifications on cytosine”

Tests used:
Experiment in all cases: DAPPL (digital affinity profiling via proximity ligation, sequencing); 10 mM Tris-HCl pH 7.5, 50 mM NaCl, 1 mM DTT, 4% glycerol, room temperature, 30 min; GST-TFs on glutathione beads, 16-mer random dsDNA library, 0.1% formaldehyde crosslink after washing; high values mean tight binding
Details in all cases: protein: recombinant; tags: N-terminal GST; dsDNA, one strand shown
FLI1 = biological target: T1, FLI1 (Homo sapiens, UniProt Q01543 1-452)
T1 sequence: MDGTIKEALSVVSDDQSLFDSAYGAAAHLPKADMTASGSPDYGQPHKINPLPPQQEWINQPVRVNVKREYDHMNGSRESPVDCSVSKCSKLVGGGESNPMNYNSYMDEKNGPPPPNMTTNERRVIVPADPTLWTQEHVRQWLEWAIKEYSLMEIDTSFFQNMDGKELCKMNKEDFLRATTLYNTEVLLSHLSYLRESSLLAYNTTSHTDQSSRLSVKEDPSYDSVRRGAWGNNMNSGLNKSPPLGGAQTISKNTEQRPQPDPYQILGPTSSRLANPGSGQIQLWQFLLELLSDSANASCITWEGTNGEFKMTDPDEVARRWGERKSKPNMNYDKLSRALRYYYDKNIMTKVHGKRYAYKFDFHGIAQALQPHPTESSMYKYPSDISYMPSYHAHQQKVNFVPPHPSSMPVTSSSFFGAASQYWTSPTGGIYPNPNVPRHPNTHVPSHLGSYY
Procedure, shortened: (§1)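 Human transcription factors fused to GST were expressed in yeast, captured on glutathione beads, given DNA barcodes and pooled with a GST-only negative control. Pools were incubated with 200 nmole of a 16-mer random double-stranded DNA library in Tris/NaCl/DTT/glycerol buffer at room temperature for 30 min. They were then washed, crosslinked with 0.1% formaldehyde, proximity-ligated (BsaI/T4 ligase, 1 h, 37 °C), PCR-amplified and sequenced on an Illumina NextSeq500. Binding signal is each 6-mer's read frequency for a factor divided by its frequency for the GST control.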

ELK1 = biological target: T2, ELK1 (Homo sapiens, UniProt P19419 1-428)
T2 sequence: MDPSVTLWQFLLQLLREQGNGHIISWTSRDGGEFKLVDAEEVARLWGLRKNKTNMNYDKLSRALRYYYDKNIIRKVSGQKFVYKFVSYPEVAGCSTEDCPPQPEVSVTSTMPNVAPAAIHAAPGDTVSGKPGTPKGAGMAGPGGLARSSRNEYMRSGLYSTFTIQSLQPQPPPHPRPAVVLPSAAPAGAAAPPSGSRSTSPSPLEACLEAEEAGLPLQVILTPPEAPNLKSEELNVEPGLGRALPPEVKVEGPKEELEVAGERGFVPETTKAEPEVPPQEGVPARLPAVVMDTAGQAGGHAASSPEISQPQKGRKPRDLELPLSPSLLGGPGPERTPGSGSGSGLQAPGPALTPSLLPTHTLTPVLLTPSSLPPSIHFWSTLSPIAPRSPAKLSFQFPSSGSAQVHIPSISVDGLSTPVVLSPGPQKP
Procedure, shortened: as §1

ELF4 = ELF4 (Homo sapiens, UniProt Q99607 1-663)
Procedure, shortened: as §1

ELF3 = biological target: T3, ELF3 (Homo sapiens, UniProt P78545 1-371)
T3 sequence: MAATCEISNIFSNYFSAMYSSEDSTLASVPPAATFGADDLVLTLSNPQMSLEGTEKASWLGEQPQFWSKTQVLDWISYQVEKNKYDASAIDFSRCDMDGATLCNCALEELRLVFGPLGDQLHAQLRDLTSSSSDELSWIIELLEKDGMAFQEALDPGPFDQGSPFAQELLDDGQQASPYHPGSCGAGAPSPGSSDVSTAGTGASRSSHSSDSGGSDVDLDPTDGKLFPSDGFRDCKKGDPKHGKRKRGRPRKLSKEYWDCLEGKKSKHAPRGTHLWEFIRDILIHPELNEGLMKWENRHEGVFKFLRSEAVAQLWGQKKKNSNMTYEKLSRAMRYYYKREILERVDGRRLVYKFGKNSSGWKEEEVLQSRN
Procedure, shortened: as §1

ERF = biological target: T4, ERF (Homo sapiens, UniProt P50548 1-548)
T4 sequence: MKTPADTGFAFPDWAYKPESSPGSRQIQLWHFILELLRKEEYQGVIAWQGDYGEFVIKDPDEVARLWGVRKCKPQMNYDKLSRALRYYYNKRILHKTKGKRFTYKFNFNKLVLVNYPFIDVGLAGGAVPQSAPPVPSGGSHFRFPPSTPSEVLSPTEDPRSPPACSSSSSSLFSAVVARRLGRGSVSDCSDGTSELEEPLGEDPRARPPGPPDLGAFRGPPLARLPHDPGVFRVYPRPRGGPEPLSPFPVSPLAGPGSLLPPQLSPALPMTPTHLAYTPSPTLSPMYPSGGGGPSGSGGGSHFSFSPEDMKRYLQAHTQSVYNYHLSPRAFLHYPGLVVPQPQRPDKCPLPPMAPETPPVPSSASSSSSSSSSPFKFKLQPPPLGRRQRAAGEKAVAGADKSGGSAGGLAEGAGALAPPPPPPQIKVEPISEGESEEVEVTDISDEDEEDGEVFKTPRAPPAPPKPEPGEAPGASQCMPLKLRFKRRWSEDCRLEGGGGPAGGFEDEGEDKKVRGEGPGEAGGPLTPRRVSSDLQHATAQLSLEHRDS
Procedure, shortened: as §1

ETV7 = biological target: T5, ETV7 (Homo sapiens, UniProt Q9Y603 1-341)
T5 sequence: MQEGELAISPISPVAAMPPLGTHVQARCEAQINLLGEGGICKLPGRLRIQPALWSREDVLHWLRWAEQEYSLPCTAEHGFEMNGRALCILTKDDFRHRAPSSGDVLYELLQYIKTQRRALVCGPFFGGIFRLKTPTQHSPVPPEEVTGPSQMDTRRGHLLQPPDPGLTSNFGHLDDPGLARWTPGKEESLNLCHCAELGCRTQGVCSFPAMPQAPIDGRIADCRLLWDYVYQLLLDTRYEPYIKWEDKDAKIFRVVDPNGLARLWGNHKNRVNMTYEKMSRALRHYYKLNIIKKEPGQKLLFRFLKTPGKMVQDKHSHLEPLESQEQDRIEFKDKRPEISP
Procedure, shortened: as §1

ETV3 = biological target: T6, ETV3 (Homo sapiens, UniProt P41162-2 1-143)
T6 sequence: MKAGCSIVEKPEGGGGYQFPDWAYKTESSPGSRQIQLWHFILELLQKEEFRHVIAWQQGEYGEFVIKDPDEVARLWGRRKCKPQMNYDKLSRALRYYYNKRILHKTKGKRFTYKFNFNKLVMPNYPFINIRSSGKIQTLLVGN
Procedure, shortened: as §1

ETV6 = ETV6 (Homo sapiens, UniProt P41212 1-452)
Procedure, shortened: as §1

ELF4, sequence (Q99607 whole entry): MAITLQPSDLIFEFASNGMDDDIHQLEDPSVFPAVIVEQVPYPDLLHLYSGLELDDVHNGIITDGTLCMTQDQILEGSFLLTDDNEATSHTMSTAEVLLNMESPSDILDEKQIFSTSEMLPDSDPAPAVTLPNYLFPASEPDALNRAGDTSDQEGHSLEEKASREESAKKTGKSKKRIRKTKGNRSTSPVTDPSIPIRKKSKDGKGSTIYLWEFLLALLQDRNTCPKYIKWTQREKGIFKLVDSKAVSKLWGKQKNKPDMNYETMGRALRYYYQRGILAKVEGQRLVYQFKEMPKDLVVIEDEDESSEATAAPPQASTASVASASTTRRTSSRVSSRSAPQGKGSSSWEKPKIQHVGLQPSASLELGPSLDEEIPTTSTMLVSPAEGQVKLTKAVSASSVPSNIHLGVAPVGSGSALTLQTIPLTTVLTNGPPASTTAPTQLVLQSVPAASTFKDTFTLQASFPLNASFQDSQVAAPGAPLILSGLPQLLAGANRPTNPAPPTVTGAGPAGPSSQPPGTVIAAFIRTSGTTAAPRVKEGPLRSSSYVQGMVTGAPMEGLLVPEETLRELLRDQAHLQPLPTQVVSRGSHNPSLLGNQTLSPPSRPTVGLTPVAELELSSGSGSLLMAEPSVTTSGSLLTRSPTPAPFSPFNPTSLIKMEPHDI
ETV6, sequence (P41212 whole entry): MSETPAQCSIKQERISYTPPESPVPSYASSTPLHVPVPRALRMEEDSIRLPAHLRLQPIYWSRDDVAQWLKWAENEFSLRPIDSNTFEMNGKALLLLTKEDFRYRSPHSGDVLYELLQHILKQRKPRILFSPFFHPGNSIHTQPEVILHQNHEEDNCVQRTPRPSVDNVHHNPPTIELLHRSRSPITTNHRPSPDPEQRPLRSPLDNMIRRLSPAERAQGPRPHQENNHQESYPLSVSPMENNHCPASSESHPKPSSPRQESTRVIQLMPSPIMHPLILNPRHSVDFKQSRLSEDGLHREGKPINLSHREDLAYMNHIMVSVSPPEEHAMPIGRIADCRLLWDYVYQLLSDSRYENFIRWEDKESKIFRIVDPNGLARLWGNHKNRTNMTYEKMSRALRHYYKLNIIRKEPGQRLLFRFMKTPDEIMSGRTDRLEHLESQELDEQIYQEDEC

## AGAAAC
FLI1
  binding signal: 1.04 fold enrichment (6-mer frequency, TF over GST control)
ELK1
  binding signal: 1.02 fold enrichment (6-mer frequency, TF over GST control)
ELF4
  binding signal: 1.01 fold enrichment (6-mer frequency, TF over GST control)
ELF3
  binding signal: 1.02 fold enrichment (6-mer frequency, TF over GST control)
ERF
  binding signal: 1.05 fold enrichment (6-mer frequency, TF over GST control)
ETV7
  binding signal: 1.16 fold enrichment (6-mer frequency, TF over GST control)
ETV3
  binding signal: 1.01 fold enrichment (6-mer frequency, TF over GST control)
ETV6
  binding signal: 1.03 fold enrichment (6-mer frequency, TF over GST control)
